Results: PMC4336329 (PLoS ONE, 2015)
The campaign covered roughly 310,000 compounds. About 14,000 (4.5%) showed an effect of 50% or more. Effects have a minus sign here. This is one part of a sample in which strong results are shown more often than they occur.

Molecular target: human ether-à-go-go-related gene (hERG) potassium channel (human, UniProt Q12809)
Test: primary screen, population patch clamp on CHO cells stably expressing hERG; higher = less effect of the substance
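Note: peak tail current of the secondary pulse compared with the same well before compound.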

human ether-à-go-go-related gene (hERG) potassium channel, sequence (Q12809 whole entry, looked up): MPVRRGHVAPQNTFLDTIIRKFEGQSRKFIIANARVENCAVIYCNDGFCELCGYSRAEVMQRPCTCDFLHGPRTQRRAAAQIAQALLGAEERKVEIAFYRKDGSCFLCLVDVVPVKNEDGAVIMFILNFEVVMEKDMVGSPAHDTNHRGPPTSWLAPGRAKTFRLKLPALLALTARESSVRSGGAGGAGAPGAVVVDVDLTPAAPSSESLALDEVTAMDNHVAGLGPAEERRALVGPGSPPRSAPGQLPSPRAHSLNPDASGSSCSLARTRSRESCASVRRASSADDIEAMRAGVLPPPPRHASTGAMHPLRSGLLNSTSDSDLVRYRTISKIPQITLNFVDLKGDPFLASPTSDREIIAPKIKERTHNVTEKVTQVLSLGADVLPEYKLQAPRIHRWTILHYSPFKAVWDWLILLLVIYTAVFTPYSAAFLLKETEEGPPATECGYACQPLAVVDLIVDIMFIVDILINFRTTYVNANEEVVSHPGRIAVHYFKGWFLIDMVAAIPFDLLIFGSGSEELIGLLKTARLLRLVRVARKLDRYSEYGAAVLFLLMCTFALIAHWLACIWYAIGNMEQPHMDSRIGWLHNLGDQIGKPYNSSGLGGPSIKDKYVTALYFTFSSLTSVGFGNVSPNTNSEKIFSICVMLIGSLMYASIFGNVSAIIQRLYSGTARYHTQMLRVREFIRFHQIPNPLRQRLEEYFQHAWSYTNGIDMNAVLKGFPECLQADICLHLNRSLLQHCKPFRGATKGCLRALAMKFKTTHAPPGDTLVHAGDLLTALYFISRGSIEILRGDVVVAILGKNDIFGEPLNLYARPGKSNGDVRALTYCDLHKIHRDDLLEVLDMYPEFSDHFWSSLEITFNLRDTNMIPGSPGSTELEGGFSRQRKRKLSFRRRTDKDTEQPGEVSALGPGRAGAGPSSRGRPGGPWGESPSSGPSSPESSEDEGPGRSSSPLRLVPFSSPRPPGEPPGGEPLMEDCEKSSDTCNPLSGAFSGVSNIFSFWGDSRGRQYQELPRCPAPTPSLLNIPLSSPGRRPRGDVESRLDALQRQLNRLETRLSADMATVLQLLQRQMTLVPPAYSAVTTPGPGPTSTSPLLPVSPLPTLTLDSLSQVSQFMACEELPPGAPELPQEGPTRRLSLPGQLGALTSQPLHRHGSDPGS

| SMILES | hERG current change (%, negative = inhibition) at 10uM [%] |
| --- | --- |
| C=C1C(=O)[C@@]23[C@H](O)C[C@@H]4C(C)(C)CC[C@H](O)[C@@]4(C)[C@@H]2CC[C@@H]1[C@H]3O | -9.9 |
| CN1CCN(c2nc(Nc3ccc(O)cc3)nc3ccccc23)CC1.Cl | -34.9 |
| Cc1ccc(-c2nc(N/N=C/c3ccncc3)c3ccccc3n2)cc1 | 3.06 |
| NS(=O)(=O)c1ccc(CCNC(=O)C2CCN(c3ncnc4c3nc3n4CCCCC3)CC2)cc1 | 9.07 |
| Cc1sc2ncnc(NCC(O)c3ccccc3)c2c1C (stereo not drawn) | 17.7 |
| COc1ccc(OCc2cccc(C(=O)Nn3cc([N+](=O)[O-])cn3)c2)cc1 | -15.6 |
| Cc1ccc(NC(=O)Cn2nnc(-c3ccc4c(c3)OCO4)n2)cc1F | 11 |
| COc1cccc(N2CCN(c3nc(-c4ccccc4C)cc(=O)[nH]3)CC2)c1 | 3.88 |
| NC(=O)CCC(=O)N1CCCC(C(=O)c2ccc3c4c(cccc24)CC3)C1 (stereo not drawn) | 2.05 |
| O=C(Cn1ncc2c([nH]c3ccccc32)c1=O)N1CCN(c2ccccc2F)CC1 | 1.65 |
| O=C(Cc1ccccc1)Nc1ccccc1N1CCN(c2ccccc2)CC1 | 11.9 |
| COc1ccccc1C(=O)NCCC(=O)NC(C)c1ccc(-n2ccnc2)cc1 (stereo not drawn) | -17.1 |
| O=C(O)CSCC(=O)N1CCN(c2ccnc3cc(Cl)ccc23)CC1 | 9.15 |
| COc1ccc(CN2C(=O)c3cccnc3C2=O)cc1S(=O)(=O)N1CCOc2ccc(C)cc21 | -11.6 |
| Cc1cc(C)cc(NC(=O)CCCN2C(=O)C(c3ccccc3)Oc3cccnc32)c1 (stereo not drawn) | -1.03 |
| CCc1ccccc1NC(=O)COc1cccc(-n2cnnn2)c1 | -8.5 |
| Cc1cccc(NC(=S)N(CCN2CCOCC2)Cc2ccccc2F)c1 | -25 |
| COc1ccc(NC(=O)NCCCN2CCN(c3ccccc3F)CC2)cc1 | -63.6 |
| CCOC(=O)c1ccc(NC(=O)CCCN2C(=O)NC3(CCCC3)C2=O)cc1 | -3.62 |
| COC(=O)C(=Nc1ccccc1)/C(C(=O)C(=O)N(C)c1ccccc1)=C(\O)c1ccccc1 | 22.7 |
| CN(CCNC(=O)C1CCC(=O)N(Cc2cccc(F)c2)C1)CCc1ccccc1 (stereo not drawn) | -46.3 |
| COc1ccc(C)c2sc(N(CCCN(C)C)C(=O)CS(=O)(=O)c3ccc(F)cc3)nc12.Cl | -60.3 |
| COc1ccc(OCC(=O)Nc2ccc(C(=O)Nc3ccccc3C(=O)O)cc2)cc1 | 23.2 |

| SMILES | hERG current change (%, negative = inhibition) at 10uM [%] |
| --- | --- |
| COc1ccccc1/C=C1\SC(=O)N(CC(=O)NCCCn2ccnc2)C1=O | -3.76 |
| CCN(CC)CCN1C(=O)c2ccccc2NC1c1cc(OC)c(OC)c(OC)c1 (stereo not drawn) | -40.7 |
| CN(c1ccccc1)c1nc(N2CCCC2)nc(-n2ccnc2)n1 | -19.5 |
| Cc1ccc(C(=O)NCC(=O)OCC(=O)Nc2ccc(Cl)cc2C(F)(F)F)cc1C | -4.47 |
| COc1ccccc1-n1cc(CN2CCN(CC=C(C)C)C(CCO)C2)cn1 (stereo not drawn) | -13.7 |
| C=CCn1c(SCCN2CCCC2)nc2c([nH]c3ccccc32)c1=O | -71.7 |
| O=C(c1ccco1)N1CCN(c2cccc(Cl)c2)CC1 | -11.5 |
| CC(C)(C)c1ccc(C(=O)Nc2ccc(O)c3c(=O)cc(-c4ccccc4Cl)oc23)cc1 | -3.26 |
| COc1ccc(OC)c(C2=NOC(C(=O)NCc3cccnc3)C2)c1 (stereo not drawn) | -62 |
| O=C(NC1CC(=O)N(c2ccc(Cl)cc2)C1)N1CCN(C(=O)c2ccco2)CC1 (stereo not drawn) | -91.6 |
| O=C(NCc1ccccn1)c1ccc(Cl)c(S(=O)(=O)N2CCCCC2)c1 | -10.1 |
| Clc1ccccc1CN1CCN(c2ccccc2Cl)CC1 | 16 |
| COC(=O)C1=C(C)N(Cc2ccc(OC)c(OC)c2)C(=O)C1 | 10.7 |
| CSc1ncccc1C(=O)OCC(=O)N1CC(=O)Nc2ccccc21 | 8.21 |
| Fc1ccccc1N1CCN(c2nc(-c3cccs3)nc3ccccc23)CC1 | 8.57 |
| CCc1nc(Nc2ccc(O)cc2)c2oc3ccccc3c2n1.Cl | -13.6 |
| O=C(C1CCN(c2nnc(-n3cccc3)s2)CC1)N1CCN(Cc2ccc3c(c2)OCO3)CC1 | -68.2 |
| CC(/C=C/c1cccc([N+](=O)[O-])c1)=N/NC(=O)c1cccnc1 | -22.7 |
| COC(=O)c1ccc(CN2CCC(CO)(CCOc3ccccc3)CC2)cc1 | -80.1 |
| Cc1ccc(-n2c(O)c(C=N)c(=O)n(-c3ccc(C)cc3)c2=O)cc1 | -8.85 |
| NC(=O)C1CCN(C(=O)/C(=C/c2ccco2)NC(=O)c2ccccc2)CC1 | 11.2 |
| O=C(COc1ccc(Br)cc1F)NC1CCN(Cc2ccccc2)CC1 | -74 |
